Data reported in PubChem BioAssay (NCATS).
Inconclusive results are not listed. Where a call stands in place of a potency, no number is given. The source made the active and inactive calls. Calls come from the whole dose curve; as a rule, active = well fitted activation curve with a large enough effect; inconclusive = small, poorly fitted or top-dose-only effect; inactive = flat fitted curve, though single readings scatter.

test: Validation screen for small molecules that induce DNA re-replication in MCF 10A normal breast cells (AID 463097); conditions: MCF 10A cells, DNA re-replication phenotype imaging; series mostly up to 46.1 µM; note: nearly all actives have a fitted effect of over 60% in size
From the text: NIH Molecular Libraries Probe Production Network [MLPCN]
NIH Chemical Genomics Center [NCGC]
Assay Provider: Melvin DePamphilis, NICHD, NIH
Eukaryotic cells normally restrict genome duplication to once per cell division. When this process is aberrant, DNA re-replication occurs when cells reinitiate DNA replication before the first round of replication is complete. DNA re-replication induces the DNA damage response, arrests cell proliferation, and triggers apoptosis. The cell cycle components cyclin A, Cdt-1, Cdc6 and geminin are critical regulators of this process and their misregulation results in DNA re-replication in normal and cancer cells. To identify compounds that induce re-replication in normal cells, an image-based assay was used to measure DNA content of nuclei, as detected by the fluorescent DNA binding dye, Hoechst. Cell nuclei were imaged by a fluorescence scanning plate imager and compounds that induce DNA re-replication were identified by the increase of nuclei with elevated fluorescence intensity.
For screening, 250 cells in 5 uL/well were dispensed into black clear 1536-well plates (Aurora) using a solenoid-based dispenser. Following transfer of 23 nL compound or DMSO vehicle by a pin tool, the plates were incubated 48 hr at 37 C and 5% CO2. After addition of 1 uL/well Hoescht stain, the plates were incubated 40 min at 37 C, 5% CO2 and total intensity of fluorescent objects (nuclei) were enumerated by an Acumen Explorer Ex3 (TTP LabTech) fluorescence scanning plate imager (405 nm excitation, 500-530 nm emission).
Keywords: NIH Roadmap, MLPCN, MLI, MLSMR, qHTS, NCGC, DNA replication, cancer
Potency is the fitted concentration of half-maximal effect.

| Compound | Potency |
| --- | --- |
| c1ccc2c(N3CCNCC3)cccc2c1 | inactive |
| C[N+](C)(C)CCOC(=O)CBr | inactive |
| N[C@@H](CCl)C(=O)O | inactive |
| CCOC(=O)c1ncn2c1[C@@H]1CCCN1C(=O)c1cc(OC)ccc1-2 | inactive |
| NNC(=O)c1ccc(O)cc1 | inactive |
| CC(N)Cc1c[nH]c2ccc(OCc3cccs3)cc12 (stereo not given) | inactive |
| Clc1cc(I)cc(Cl)c1NC1=NCCN1 | inactive |
| NNC(N)=O | inactive |
| Cc1c2ccncc2c(C)c2c1[nH]c1ccccc12 | 7.08 µM (active) |
| C/C(O)=C(\C#N)C(=O)Nc1cc(Br)ccc1Br | inactive |
| NC(=O)c1ccc(OCC(O)CN2CC=C(c3ccc(F)cc3)CC2)cc1 (stereo not given) | inactive |
| N[C@@H](Cn1oc(=O)[nH]c1=O)C(=O)O | inactive |
| C#CCN[C@H](C)Cc1ccccc1 | inactive |
| C[C@]12Cc3cn4c(nc3C=C1CCC1C2CC[C@@]2(C)[C@H]1CC[C@@]2(O)C#N)nc1ccccc14 (stereo not given in full) | 12.6 µM (active) |
| COc1ccc(CNC(=O)/C=C/c2ccc3[nH]cc(CCN(C)C)c3c2)cc1 | inactive |
| CCCN1CCCC2Cc3[nH]ncc3CC21 (stereo not given) | inactive |
| CN1CCC(c2c[nH]c3ccc(O)cc23)CC1 | inactive |
| NC(Cc1ccc(N(CCCl)CCCl)cc1)C(=O)O (stereo not given) | inactive |
| NC(CCCCCP(=O)(O)O)C(=O)O (stereo not given) | inactive |
| COc1ccc2c(c1)[C@@]13CCCC[C@H]1[C@@H](C2)NCC3 | inactive |

| Compound | Potency |
| --- | --- |
| CNC(=O)OCC[N+](C)(C)C | inactive |
| NCCc1ccc(S(=O)(=O)F)cc1 | inactive |
| CC(C)CC(NP(=O)(O)O[C@@H]1O[C@@H](C)[C@H](O)[C@@H](O)[C@H]1O)C(=O)NC(Cc1c[nH]c2ccccc12)C(=O)O (stereo not given in full) | inactive |
| C[C@H](N)CN1CCc2ccc(Br)cc21 | inactive |
| OC1CCCCC1N1CCC(c2ccccc2)CC1 (stereo not given) | inactive |
| CCCN1CC[C@@H]2c3cc(O)ccc3CC[C@@H]21 | inactive |
| Oc1ccc2c3c1O[C@H]1c4oc5ccccc5c4C[C@@]4(O)C(C2)N(CC2CC2)CCC314 (stereo not given in full) | inactive |
| CN(C(=O)Cc1ccc(Cl)c(Cl)c1)C(CN1CCCC1)c1cccc(OCC(=O)O)c1 (stereo not given) | inactive |
| Nc1ccc(CCN2CCN(c3cccc(C(F)(F)F)c3)CC2)cc1 | inactive |
| O=[N+]([O-])c1ccc2nc(N3CCNCC3)ccc2c1 | inactive |
| Cc1[nH]c2ccc(O)cc2c1CCN | inactive |
| OCc1cnc[nH]1 | inactive |
| NCC(CP(=O)(O)O)c1ccc(Cl)cc1 (stereo not given) | inactive |
| CCCN(CCC)C1Cc2cc(OC)c(OC)cc2C1 | inactive |
| CC(N)c1cccc(Cl)c1Cl (stereo not given) | inactive |
| C[Se]C[C@H](N)C(=O)O | inactive |
| C=CCN1CC[C@]23c4c5ccc(O)c4O[C@H]2/C(=N/NC(=O)c2ccccc2)CC[C@@]3(O)[C@H]1C5 | inactive |
| C[N+](C)(C)CC#CCOC(=O)Nc1cccc(Cl)c1 | inactive |
| CC(C)(C)c1cc(C=C(C#N)C#N)cc(C(C)(C)C)c1O | 0.158 µM (active) |
| CC(C)(C)c1o[nH]c(=O)c1CC(N)C(=O)O (stereo not given) | inactive |
